Experimental data as given in the supplement of paper PMC10338343.
± gives the standard deviation.

Key:
[1] = system: MILI (PIWIL2) piRISC loaded with piRNA #1 (26 nt); assay: pre-steady-state target cleavage rate (min^-1); guide: piRNA #1 5'p-UGAGGUAGUAGGUUGUAUAGUAUCCA; higher = faster piRNA-guided slicing of the target; settings: auxiliary factor: 500 nM mouse GTSF1
In short: (§1)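 Cleave-'n-Seq reactions paired 0.1 nM transcribed, DNA-blocked target RNA library with 1 nM active affinity-purified piRISC holding one synthetic guide, plus or minus 500 nM GTSF1 partner protein, in HEPES–potassium acetate buffer at 33 °C for 0–8 or 0–960 min. After sequencing of uncleaved targets and normalisation to depth and weakly complementary targets, the pre-steady-state cleavage rate was taken from a burst-and-steady-state fit. Three trials were pooled, and k3 was capped at 0.0001 min^-1.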

[2] = system: EfPiwi piRISC loaded with piRNA #1 (26 nt); assay: pre-steady-state target cleavage rate (min^-1); auxiliary factor: 500 nM Ephydatia muelleri Gtsf1; guide: piRNA #1 5'p-UGAGGUAGUAGGUUGUAUAGUAUCCA; MIWI and MILI are mouse PIWI proteins and EfPiwi is from a freshwater sponge; tags in brackets are library labels; higher = faster piRNA-guided slicing of the target
In short: as §1

Sequence	pre-steady-state target cleavage rate [1]	pre-steady-state target cleavage rate [2]
GGAGAGGACACUAUACAACCUACUACCUCA	0.185 ± 0.016	0.0224 ± 0.0085
GGAGACCUAACUAUACAACCUACUACCUA	0.0998 ± 0.021	0.0706 ± 0.025
GGAGAGGAUUCUAUACAAGCUACUACCUCA	0.15 ± 0.01	0.00384 ± 0.0028
GGAGACCUUUCUAUACAACCUACUACCUCA	0.0895 ± 0.0097	0.11 ± 0.036
GGAGACCUUACUAUAGAACCUACUACCUCA	0.125 ± 0.015	0.00324 ± 0.0026
GGAGACGAUACUAUACUACCUACUAGCUCA	0.124 ± 0.018	0.00251 ± 0.0018
GGAGUGGAGUACUAUACAACCUACUACCUCA	0.153 ± 0.0099	0.0116 ± 0.0055
GGAGUGGAUACUUUACUACCUACUACCUCA	0.16 ± 0.01	0.00437 ± 0.0036
GGAGAGGAUACGUAUACAACCUACUACCUCA	0.0772 ± 0.011	0.0803 ± 0.032
GGAGACCAUAUAUACAACCUACUACCUCA	0.05 ± 0.0081	0.00541 ± 0.0043
GGAGACGAUACUAAACAUCCUACUACCUCA	0.267 ± 0.021	0.00359 ± 0.0026
GGAGUGGAAACUAUACAACCUACUACCUCA	0.225 ± 0.02	0.0504 ± 0.018
GGAGACGAAACUAUACAAGCUACUACCUCA	0.242 ± 0.02	0.00338 ± 0.0017
GGAGACCUAAUUAUACAACCUACUACCUCA	0.0979 ± 0.011	0.0144 ± 0.0065
GGAGUGGAUACUAUUCAACCUACUACGUCA	0.0439 ± 0.0069	0.00281 ± 0.0015
GGAGACCAUACAAAACAACCUACUACCUCA	0.0496 ± 0.014	0.00423 ± 0.0037
GGAGACCUAACUAUACAACCUGCUACCUCA	0.0157 ± 0.0084	0.0127 ± 0.005
GGAGAGGAUACUAUACAACCUACUAGCCUCA	0.123 ± 0.02	0.00421 ± 0.0018
GGAGACCUAACUAUACAACCCACUACCUCA	0.0098 ± 0.0041	0.00404 ± 0.0036
GGAGACCUAUGUAUUACAACCUACUACCUCA	0.0187 ± 0.0046	0.0036 ± 0.0033

Sequence	pre-steady-state target cleavage rate [1]	pre-steady-state target cleavage rate [2]
GGAGUGGUUACUAUACAACCUACUACCUGA	0.0722 ± 0.01	0.00386 ± 0.0014
GGAGACCAUACUUUACAACCUACUUCCUCA	0.0695 ± 0.018	0.00404 ± 0.0039
GGAGACGAUACUAUACAACGUAGUACCUCA	0.00546 ± 0.0032	0.00274 ± 0.0012
GGAGAGGAUACUAUACGACCUACUACCUCA	0.121 ± 0.0093	0.117 ± 0.05
GGAGUGGAUACUAUACAACCGUACUACCUCA	0.00369 ± 0.0022	0.00658 ± 0.0027
GGAGUGGAUACUAUACAACACUACUACCUCA	0.00621 ± 0.0026	0.00629 ± 0.003
GGAGUCGAUACUAUACAACCUACAACCUCA	0.0405 ± 0.0054	0.00324 ± 0.0017
GGAGUGGAUACUAUACUACGUACUACCUCA	0.042 ± 0.0043	0.00381 ± 0.0021
GGAGACCUAUCUAUACAACCUACUACCGCA	0.174 ± 0.021	0.0051 ± 0.0049
GGAGAGGAAACUUUACAACCUACUACCUCA	0.224 ± 0.031	0.0107 ± 0.0049
GGAGAGGAUACUAAACAACCUACUACCUCA	0.174 ± 0.012	0.00787 ± 0.0036
GGAGACGAUACUAACAACCUACUACCUCA	0.173 ± 0.012	0.00704 ± 0.0045
GGAGAGGAUACUAUACAACCUACGUACCUCA	0.0773 ± 0.012	0.00321 ± 0.0014
GGAGUGCAUACUAUACAACCUACUACGUCA	0.0632 ± 0.0079	0.00318 ± 0.0018
GGAGUUGGAUACUAUACAACCUACUACCUCA	0.184 ± 0.023	0.197 ± 0.056
GGAGACCUGACUAUACAACCUACUACCUCA	0.125 ± 0.028	0.0243 ± 0.01
GGAGACCAUUCUAUACAACCUUCUACCUCA	0.0122 ± 0.0038	0.00336 ± 0.0032
GGAGACCAUACUAUACAACCUACUACGUGA	0.115 ± 0.024	0.0051 ± 0.0028
GGAGACGAUACUUUACAACGUACUACCUCA	0.0294 ± 0.0045	0.00234 ± 0.0017
GGAGAGGAUACUAUACAACCUACUUGCUCA	0.00476 ± 0.0029	0.00478 ± 0.0023

Sequence	pre-steady-state target cleavage rate [1]	pre-steady-state target cleavage rate [2]
GGAGUGCAUACUAUACAACCUACUACCUGA	0.09 ± 0.011	0.00576 ± 0.0029
GGAGUGGAUACUAUACAACCUACUGACCUCA	0.0789 ± 0.011	0.00401 ± 0.0014
GGAGUGGAUACUAUGACAACCUACUACCUCA	0.188 ± 0.011	0.0114 ± 0.0053
GGAGACCAUAGUAUACAACCUACUACCUGA	0.0652 ± 0.012	0.00396 ± 0.0018
GGAGAGGAUAGCUAUACAACCUACUACCUCA	0.035 ± 0.0046	0.0146 ± 0.0073
GGAGACGAUACUAUCCAACCUACUACCUCA	0.175 ± 0.016	0.00717 ± 0.0028
GGAGACCAUACUUACAACCUACUACCUCA	0.0658 ± 0.012	0.00861 ± 0.0046
GGAGACCAAUCUAUACAACCUACUACCUCA	0.117 ± 0.02	0.0121 ± 0.0056
GGAGACGAUACUAUACAACGUACAACCUCA	0.0345 ± 0.0071	0.00279 ± 0.0018
GGAGUGGAUACUAUACAUCCUACUACCUCA	0.267 ± 0.014	0.124 ± 0.044
GGAGUGGACACUAUACAACCUACUACCUCA	0.241 ± 0.025	0.115 ± 0.041
GGAGACCAUACUAUACAAGCUACUACCUCA	0.253 ± 0.02	0.00377 ± 0.0015
GGAGACCUAACUAUACAACGUACUACGUCA	0.00454 ± 0.0043	0.00291 ± 0.0026
GGAGAGGAUAGUAUACAACCUACUACCACA	0.0774 ± 0.011	0.00287 ± 0.002
GGAGAGGAUACUAUACAACCUACUACUCA	0.109 ± 0.017	0.00563 ± 0.0029
GGAGUGGAUACUAUUCAACCUACUAGCUCA	0.0538 ± 0.0095	0.0025 ± 0.0021
GGAGACCUAUCUAUACAACCUACUACCUA	0.0666 ± 0.0086	0.00487 ± 0.0042
GGAGACCAUGACUAUACAACCUACUACCUCA	0.142 ± 0.021	0.0764 ± 0.029
GGAGACGAUACAAUACAACCUACUACGUCA	0.102 ± 0.015	0.00361 ± 0.0032
GGAGACCUUACUAUACAACCUACGACCUCA	0.113 ± 0.012	0.00282 ± 0.0024
